This passage reports inhibition results from ChEMBL document CHEMBL3433997, “St. Jude Leishmania screening dataset” (2016).

The inhibition is the relative decrease from the control value, in per cent.

SMILES strings stand for the structures.

Holding throughout (assay type): functional
Test [1] has as its target Solute carrier family 2, facilitated glucose transporter member 1 (Homo sapiens) (UniProt P11166). As to the kind of experiment: ST_JUDE_LEISH: Cytotoxicity at 2uM final concentration against transgenic Leishmania Mexicana promastigotes LmGLUT1 that are glucose transport deficient and complemented with the human glucose transporter GLUT1. Activity is measured by DNA content using SYBR green in vitro.

Test [2] concerns the target Hexose transporter 1 (Plasmodium falciparum) (UniProt O97467). As to the kind of experiment: ST_JUDE_LEISH: Cytotoxicity at 2uM final concentration against transgenic Leishmania Mexicana promastigotes LmPfHT that are glucose transport deficient and complemented with the Plasmodium falciparum hexose transporter. Activity is measured by DNA content using SYBR green in vitro.

Test [3] has as its target Glucose transporter (Leishmania mexicana) (UniProt O61059). As to the kind of experiment: ST_JUDE_LEISH: Cytotoxicity at 2uM final concentration against transgenic Leishmania Mexicana promastigotes LmGT2 that are glucose transport deficient and complemented with the L. Mexicana glucose transporter 2. Activity is measured by DNA content using SYBR green in vitro.

Solute carrier family 2, facilitated glucose transporter member 1 (Homo sapiens), sequence (P11166 whole entry): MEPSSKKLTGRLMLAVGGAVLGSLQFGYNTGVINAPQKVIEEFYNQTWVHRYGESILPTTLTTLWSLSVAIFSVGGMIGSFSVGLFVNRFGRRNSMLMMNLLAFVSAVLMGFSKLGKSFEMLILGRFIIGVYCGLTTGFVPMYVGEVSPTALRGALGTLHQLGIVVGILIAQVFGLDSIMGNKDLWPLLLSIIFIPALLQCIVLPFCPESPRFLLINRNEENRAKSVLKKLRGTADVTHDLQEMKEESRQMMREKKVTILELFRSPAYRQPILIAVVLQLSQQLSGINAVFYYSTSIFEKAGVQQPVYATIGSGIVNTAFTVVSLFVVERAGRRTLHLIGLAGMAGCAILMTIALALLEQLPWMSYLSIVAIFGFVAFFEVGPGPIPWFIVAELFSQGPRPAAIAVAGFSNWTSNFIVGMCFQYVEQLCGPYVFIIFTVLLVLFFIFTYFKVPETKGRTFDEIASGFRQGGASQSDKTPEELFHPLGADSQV

In the case of `CNC(=O)c1ccc2nc(C3CC3)n(CC3CCN(S(=O)(=O)c4cccc(Cl)c4)CC3)c2c1`, the inhibition in test [1] worked out at 1.69%; in test [2], 1.44%; in test [3], 2.49%.
As to `CCc1c(CCNCCCCCNCCc2ccc(OC)c(OC)c2CC)ccc(OC)c1OC`, the values for the inhibition in test [1], in test [2] and in test [3] were 3.35%, 5.75% and 4.72%, respectively.
For `O=C(Nc1ccc2c(c1)CCN2C1CCN(Cc2cccc3cc[nH]c23)C1)c1ccco1` (stereo not drawn), the figures for the inhibition in test [1], in test [2] and in test [3] were 0.46%, -0.85% and 1.83%, respectively.
With `O=C(Nc1cccc(C(F)(F)F)c1)c1cccc(S(=O)(=O)NCC2CCN(CC3CCCCC3)CC2)c1`, the results for the inhibition in test [1], in test [2] and in test [3] were 0.21%, -0.63% and -0.78%, respectively.
The corresponding values for `COc1ccc(C=CC(=O)NC(=O)c2ccccc2OC(=O)c2ccccc2)cc1OC` are 2.48%, 2.16% and 1.89%.
Take `COc1ccc(C=CC(=O)Nc2ccc(N3CCCC3)cc2)cc1`: the inhibition in test [1] is 1.15%; in test [2] it was -1.95%; in test [3], -1%.
The corresponding values for `COc1ccc(Oc2cnc(N)nc2N)c(C(C)C)c1` are 4.31%, 5.88% and 2.01%.
For `Cc1ccccc1C1CCN(c2ncc(C(=O)NC3CC3)cc2Cl)CC1`, the inhibition in test [1] was -1.43%; in test [2], 5.9%; in test [3] it was 2.12%.
The like results for `O=C(NCCN1CCCCC1)c1cccc(Nc2nccc(Nc3ccc(Oc4ccccc4)cc3)n2)c1` were, in that order, -0.01%, -0.85% and -0.27%.
The corresponding values for `OCCN1CCN(Cc2ccc(-c3cccc(-c4nc5cc(F)ccc5[nH]4)c3)cc2)CC1` are 2.82%, -0.2% and 0.18%.
The corresponding values for `O=C(/C=C/c1ccc(Cl)c(Cl)c1)NCCCCCCN1CCCN(C(=O)Nc2ccc(C(F)(F)F)cc2)CC1` are 2.54%, 2.95% and 2.88%.
`CC(C)NCc1cccc(-c2cccc(NC(=O)c3ccc(C#N)cc3)c2)c1`: the inhibition in test [1] is -1.2%; in test [2] it was 1.04%; in test [3] it was -1.22%.
In the case of `COc1ccc(CNC2Cc3ccccc3C2)cc1-c1ccc(S(=O)(=O)NCc2cccnc2)s1`, the inhibition in test [1] amounted to 1.92%; in test [2], 2.48%; in test [3] it was 0.3%.
With `Cc1sc2nc(CSc3ccccc3)nc(N3CCN(CC(=O)NC4CC4)CC3)c2c1C`, the inhibition was -0.96% in test [1], -2.01% in test [2] and -1.85% in test [3].
The corresponding values for `Cc1ccc(C2CCN(CCCCNC(=O)c3ccc(-c4ccc(C#N)cc4)cc3)CC2)c(O)c1` are 7.24%, 7.29% and 7.94%.
The like results for `COc1ccc2ncc(F)c(CCN3CC(O)C(CNCc4ccc5c(n4)NC(=O)CS5)C3)c2c1` (stereo not drawn) were, in that order, 1.08%, 1.93% and 2.84%.
The corresponding values for `CCNC(C)(C)CN(Cc1ccc(-c2ccc(C(F)(F)F)cc2)cc1)C(=O)Cn1c(SCc2ccc(F)cc2)nc(=O)c2c1CCC2` are 8.5%, 5.99% and 5.46%.
Regarding `COc1ccc2nccc([C@@H](O)CN3CCC(NCCOc4cccc(C(F)(F)F)c4Cl)CC3)c2c1`, the figures for the inhibition in test [1], in test [2] and in test [3] were 11.3%, 12% and 6.66%, respectively.
The like results for `O=C(NC1CCCCC1)N(Cc1ccccc1-c1ccc(CNCCc2ccccc2)cc1)C1CCN(Cc2ccccc2)CC1` were, in that order, 4.39%, 3.18% and -0.58%.
The corresponding values for `O=C(CCc1cccc(O)c1)NCC(NCCCNc1cc(=O)c2ccccc2[nH]1)c1cc(Br)cc(Br)c1` (stereo not drawn) are 8.91%, 5.63% and 6.84%.
The corresponding values for `NC(=O)NC(=O)C=Cc1ccco1` are 0.54%, 1.9% and 1.91%.
Regarding `CCCCOc1c(CCNCCCCNCCc2cc(OC)c3ccccc3c2OCCCC)cc(OC)c2ccccc12`, the values for the inhibition in test [1], in test [2] and in test [3] were 4.98%, 5.5% and 2.03%, respectively.
In the case of `CC(=O)Nc1nc(C(=O)Nc2cccc(-c3ccc4c(cnn4CC4CC4)c3)c2)cs1`, the inhibition in test [1] turned out to be 1.74%; in test [2] it was 1.84%; in test [3], 2.13%.
The corresponding values for `O=C(NCc1cccc(C(F)(F)F)c1)c1ccc(CNC(=O)c2ccc(O)c(-c3ccc(Cl)c(Cl)c3)c2)cc1` are 5.02%, 2.57% and 3.47%.
The corresponding values for `COc1ccc2c(=NN=CC=Cc3ccccc3)cc(C)[nH]c2c1` are 0.78%, 4.29% and 3.21%.
The corresponding values for `COc1cc(Cc2cnc(N)nc2N)cc(OCCCCCC(=O)O)c1OC` are 6.91%, 5.78% and 5.12%.
For the compound `O=S(=O)(Nc1ccc2nccc(N3CCNCC3)c2c1)c1ccc2oc3ccccc3c2c1`, the inhibition in test [1] stood at 4.08%; in test [2] it was 6.5%; in test [3] it was 5.02%.
The corresponding values for `Nc1ncc(-c2ccsc2)c2ccc(-c3ccc4cn[nH]c4c3)cc12` are 3.11%, 1.38% and 5.29%.
With `C=CCOC(=O)N1CCC(CNCc2cccc(-c3cccc(-c4nc5cccc(C)c5[nH]4)c3)c2)C1` (stereo not drawn), the inhibition was found to be 3.47% in test [1], 1.88% in test [2] and 7.29% in test [3].
The corresponding values for `CCN(CC)CCN(Cc1ccc(-c2ccc(C(F)(F)F)cc2)cc1)C(=O)Cn1cc(CCCc2cccc(F)c2F)c(=O)c2ccccc21` are 4.03%, 3.93% and 4.35%.
The corresponding values for `CCSc1ccccc1CON1C(=N)N=C(N)NC1(C)C` are 15.4%, 19.1% and 18.7%.
The corresponding values for `COc1cccc(CNc2ncc(-c3ccsc3)c(-c3nccs3)n2)c1` are -0.5%, 0.89% and -0.73%.
`CCCNCc1ccc(-c2ccc(CN(CCOC)C(=O)CCCOCc3ccccc3)cc2)nc1`: the inhibition in test [1] was 3.08%; in test [2], 1.41%; in test [3], 0.45%.
Take `CCc1nnc2sc(-c3cccc(NC(=O)c4ccc(C)c([N+](=O)[O-])c4)c3)nn12`: the inhibition in test [1] was determined as 7.69%; in test [2] it was 3.97%; in test [3], 2.48%.
For `CCN(CC)CCN(Cc1ccc(-c2ccc(C(F)(F)F)cc2)cc1)C(=O)Cn1c(CCc2cccc(F)c2F)nc(=O)c2ccc(C(F)(F)F)cc21`, the inhibition in test [1] is 1.5%; in test [2], 1.49%; in test [3], 1.99%.
Turning to `CN(C)CCN(C)Cc1ccc(-c2ccc(NS(=O)(=O)c3cccc4cccnc34)cc2)cc1`, the inhibition in test [1] came to 9.5%; in test [2], 9.32%; in test [3] it was 3.58%.
